Test results from PubChem BioAssay AID435005 (Broad Institute, 2010).
Screen size: about 300,000 compounds; about 2,400 (0.8%) were called active.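 Rule for the calls: active = Every replicate reaches about 75%, or at least half do and their mean reaches it too (limit read from the data); inconclusive = At least half of replicates reach the limit but their mean does not; inactive = Under half of replicates reach the limit.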 The entries come from a sample that favours actives as a whole.

Assay: INS-1E beta cell survival under cytokines – luminescence, primary screen (AID 435005);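 note: 0% = cytokine-treated negative control wells and 100% = positive control rescue; higher means more ATP so stronger rescue from cytokine killing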
Conditions: INS-1E cytokine-induced death, ATP luminescence, 48 h; active compounds read high; percent of positive-control rescue, neutral wells zero; concentration not given here

| Compound | protection from apoptosis |
| --- | --- |
| Cc1cc(C(=O)NNC(=O)c2ccccc2O)c(C)o1 | -1.18% (inactive) |
| O=C(Nc1ccccc1Cl)Nc1cccc2cccnc12 | 15.9% (inactive) |
| Cc1ccc(NC(=O)OCc2cncs2)cc1 | -4.61% (inactive) |
| COc1ccc(Cl)cc1NC(=O)COC(=O)c1ccc(Br)o1 | -10.1% (inactive) |
| COc1cc2cc(C(=O)N/N=C/c3cccc(OC)c3OC)[nH]c2cc1OC | 0.139% (inactive) |
| CC1(C)CC[C@@]2(C(=O)O)C(C1)C1=CCC3[C@@]4(C)CC[C@H](O)C(C)(C)C4CC[C@@]3(C)[C@]1(C)C[C@H]2O (some centres undefined) | 22.4% (inactive) |
| O=C1COc2ccc(C(=O)COC(=O)c3ccccc3Cl)cc2N1 | -5.54% (inactive) |
| Oc1cccc(/C=N/Nc2ccc(Cl)nn2)c1O | 107% (active) |
| COc1cccc(/C=N/Nc2cc(C)nc(-c3ccccc3O)n2)c1O | 83.1% (active) |
| C=CCC[C@H](Cc1ccc(F)cc1)C(=O)OC[C@@H](Cc1c[nH]c2ccccc12)NC(=O)[C@H](CC=C)CC(=O)N[C@H](CO)Cc1ccccc1 | -1.63% (inactive) |
| COc1cccc(OCc2cc(C(=O)N3CCN(C(=O)c4ccco4)CC3)no2)c1 | -1.9% (inactive) |
| CCCOc1ccc(C(=O)NCCc2ccccc2)cc1 | 9.99% (inactive) |
| C=CCC1(CC=C)CCCN1C(=O)c1cc(COc2ccc(-n3cncn3)cc2)on1 | 104% (active) |
| CC1CCCC(C)N1C(=O)COC(=O)COc1ccccc1C#N (centres undefined) | -0.693% (inactive) |
| Cc1occc(=O)c1OCc1ccc(F)cc1 | -6.87% (inactive) |
| CC(OC(=O)c1c(F)cccc1F)C(=O)NCCC1=CCCCC1 (centres undefined) | -3.37% (inactive) |
| CCCc1nnc(SCC(=O)Nc2ccc(C(=O)OCC)cc2)o1 | 1.98% (inactive) |
| CCN(CC)CCCN=Cc1c(O)n(-c2ccc(C)cc2)c(=O)c2ccccc12 | -3.92% (inactive) |
| Cc1cccc(NC(=O)c2ccc(S(=O)(=O)N(C)c3ccccc3)cc2)n1 | -7.09% (inactive) |
| O=C(N/N=C/c1ccccc1O)C1CCCC1 | 8.23% (inactive) |
| Cc1ccc(-c2c[n+](CC(=O)Nc3ccccc3)c3n2CCC3)cc1 | -4.97% (inactive) |

| Compound | protection from apoptosis |
| --- | --- |
| COc1ccccc1NC(=O)/C=C/C(=O)O | -6.73% (inactive) |
| CCOc1ccc(CN2CCCN(C)CC2)cc1 | -3.58% (inactive) |
| Cc1ccc(S(=O)(=O)N(C)C)cc1NC(=O)CN1c2cccc3cccc(c23)S1(=O)=O | -0.228% (inactive) |
| C[C@]12CC[C@H](O)CC1=CCC1C2CC[C@@]2(C)C1CC[C@@H]2NC(=O)CCC(=O)O (some centres undefined) | 0.606% (inactive) |
| Cc1cc(C)n(-c2c(F)c(F)c(COC(=O)c3ccccc3)c(F)c2F)n1 | 3.67% (inactive) |
| CC(=O)c1c(C)oc2ccc(NS(=O)(=O)c3ccccc3)cc12 | -0.111% (inactive) |
| CCCOc1ccc(Cc2c(O)nc(SC)[nH]c2=O)cc1C | -2.93% (inactive) |
| COc1ccc(Sc2nc(-c3ccccc3)ncc2OC)cc1 | -2.84% (inactive) |
| COc1ccc2cc1Oc1ccc(cc1)C[C@H]1c3cc(c(OC)cc3CCN1C)Oc1c(O)c(OC)cc3c1[C@H](C2)N(C)CC3 | 98.5% (active) |
| Cc1cccc(-c2nc(Nc3ccc(O)cc3)c3ccccc3n2)c1 | -3.47% (inactive) |
| Cc1cccc(C(=O)N[C@H](C(=O)NCc2cccs2)C(C)C)c1 | 3.35% (inactive) |
| CN(C)c1nc(Nc2ccc(Cl)c(Cl)c2)nc(N(C)C)n1 | 2.44% (inactive) |
| COc1cc(/C=C/C(=O)OCC(=O)NCCCc2ccccc2)ccc1O | -1.98% (inactive) |
| N#Cc1cc([N+](=O)[O-])ccc1NC(=O)COC(=O)c1cnccn1 | -1.22% (inactive) |
| CC(C)n1cnc2c(NCc3ccccc3)cc(OCC3CCN(C)CC3)cc21 | -8.55% (inactive) |
| CN(C)S(=O)(=O)c1cccc(NC(=O)COc2ccc3ccccc3c2)c1 | -1.11% (inactive) |
| O=C(Nc1c2c(nc3ccccc13)CCCC2)c1ccccc1Br | -2.43% (inactive) |
| CCOC(=O)c1cnc(-n2nc(C)cc2C)nc1NNc1cc(C)nc(-c2ccccc2)n1 | 84.8% (active) |
| Cc1c(CC(=O)NCCCCCC(=O)O)c(=O)oc2cc3occ(-c4ccccc4)c3cc12 | -7.43% (inactive) |
| O=C(Nc1ccccc1Cl)/C(Cl)=C(\Cl)S(=O)c1ccccc1 (centres undefined) | 123% (active) |
| C=CC[C@H](CC(=O)OC(C)(C)C)C(=O)OC[C@H]1CCCN1C(=O)[C@H](CC=C)CC(=O)N(CCO)Cc1ccccc1 | 5.16% (inactive) |

| Compound | protection from apoptosis |
| --- | --- |
| CC(C(=O)N1CCc2ccccc21)N(C)CC(=O)Nc1ccc(F)cc1 (centres undefined) | 6.77% (inactive) |
| CC(C)c1ccc(Cc2nnc(NCCCO)[nH]c2=O)cc1 | -1.74% (inactive) |
| COc1ccccc1OCCNc1cc(N2CCOCC2)ccc1[N+](=O)[O-] | -8.92% (inactive) |
| C/C(=N\NC(=O)Cc1ccc(F)cc1)c1ccc(F)cc1 | -1.1% (inactive) |
| NC(=O)c1c(Nc2nc3c(F)cccc3s2)sc2c1CCCC2 | -4.14% (inactive) |
| O=C(CC1SCCNC1=O)Nc1ccc(Cl)c(Cl)c1 (centres undefined) | 0.331% (inactive) |
| Cc1ccc(C2CC(c3cccc(C)c3)n3nc(N)nc3N2)cc1 (centres undefined) | 101% (active) |
| Cc1csc2nc(COC(=O)c3cccc(N(C)C)c3)cc(=O)n12 | 0.447% (inactive) |
| Cc1ccc(CNC(=O)COc2ccc(S(=O)(=O)NC(C)C)cc2)cc1 | -8.98% (inactive) |
| Cc1ccccc1NC(=O)CSC(=O)c1ccccc1 | -2.98% (inactive) |
| CCOc1ccc(CN2CCN(Cc3c[nH]c4ccccc34)CC2)cc1 | 76.1% (active) |
| COc1ccc(S(=O)(=O)N(C)C[C@H]2Oc3c(NC(=O)Nc4ccc5c(c4)OCO5)cccc3C(=O)N([C@H](C)CO)C[C@@H]2C)cc1 | 2.68% (inactive) |
| Cc1ccccc1NCC(=O)N/N=C\c1ccc([N+](=O)[O-])s1 | 3.12% (inactive) |
| CCOC(=O)C1CCN(CC(=O)Nc2ccc(OC)c(S(=O)(=O)N3CCCCC3)c2)CC1 | 0.731% (inactive) |
| Cc1ccc(-c2nn(-c3ccccc3)cc2/C=N/NC(=O)c2ccc3c(c2)OCO3)cc1 | 110% (active) |
| CN(C)CCCN(C(=O)c1ccc(S(=O)(=O)N2CCCc3ccccc32)cc1)c1nc2ccc(F)cc2s1 | -11.6% (inactive) |
| Cc1ccc(SCc2c(C(=O)N/N=C/c3cccnc3)nnn2-c2nonc2N)cc1 | -3.56% (inactive) |
| CN(CCc1ccccn1)C(=O)c1ccc(OC2CCN(Cc3ccccn3)CC2)cc1 | 0.235% (inactive) |
| O=C(NCCc1ccccc1)C1CCN(S(=O)(=O)c2ccc(Br)s2)CC1 | 2.68% (inactive) |
| CCOc1ccc(S(=O)(=O)N2CCCCC2)cc1NC(=O)CN1CCCC1c1cccs1 (centres undefined) | 108% (active) |
| O=C(CSc1ccccc1)Nc1cccc(S(=O)(=O)N2CCCCC2)c1 | -5.41% (inactive) |

| Compound | protection from apoptosis |
| --- | --- |
| O=C1/C(=C\c2cccnc2)CN(Cc2ccccc2)C/C1=C\c1cccnc1 | 83.8% (active) |
| O=C(CCCO)N/N=C/c1cc(Br)ccc1O | 2.57% (inactive) |
| O=C(COC(=O)c1ccccn1)NNC(=O)c1ccc(Br)cc1 | -13.1% (inactive) |
| O=C(NC1CCCC1)C(=O)c1c[nH]c2ccccc12 | -2.17% (inactive) |
| CC(NC(=O)COC(=O)c1ccc2ccccc2n1)c1ccccc1 (centres undefined) | -4.86% (inactive) |
| Cc1ccc(S(=O)(=O)N(C)CC(=O)NCC(c2ccc(F)cc2)N2CCOCC2)cc1 (centres undefined) | -2.01% (inactive) |
| CC(C)(C)OC(=O)NNc1c2ccccc2nc2ccccc12 | 24.9% (inactive) |
| Cc1ccc(S(=O)(=O)N2CCN(C)CC2)cc1 | 4.63% (inactive) |
| NC(=O)CSc1c[nH]c2ccccc12 | 0.633% (inactive) |
| COc1ccc(C2CC(c3ccc(C)cc3)Nc3nc(N)nn32)cc1 (centres undefined) | -2.94% (inactive) |
| Cc1ccc(S(=O)(=O)N2[C@@H](c3ccc(Br)cc3)C(C(=O)O)=C[C@H]2CC2CCCC2)cc1 | -9.97% (inactive) |
| CCOC(=O)c1ccc(NC(=O)c2cccnc2)cc1 | 112% (active) |
| COc1ccc(Cc2nnc(N/N=C/c3ccccc3O)[nH]c2=O)cc1OC | 85.2% (active) |
| COc1ccccc1OCCNC(=O)C(CCSC)NC(=O)COc1ccccc1 (centres undefined) | -1.66% (inactive) |
| Cc1c(Cl)c([N+](=O)[O-])nn1Cc1ccc(C(=O)N/N=C\c2cc(Cl)ccc2O)o1 | 89.7% (active) |
| COC(=O)C1=C(C)NC(=S)NC1c1ccc(OCC(=O)N2CC(C)OC(C)C2)c(OC)c1 (centres undefined) | 0.55% (inactive) |
| CC(C)(C)Nc1nc(-c2ccccn2)nc2ccccc12 | 118% (active) |
| O=S(=O)(c1ccc(SCc2ccc(Br)cc2)nc1)N1CCOCC1 | -8.12% (inactive) |
| COc1ccc(C(=O)COC(=O)c2ccc([N+](=O)[O-])s2)cc1OC | 4.99% (inactive) |
| Cc1nnc(N/N=C/c2ccccn2)[nH]c1=O | 109% (active) |
| Cn1nccc1C(=O)NC1CCCc2c1cnn2-c1ccccc1F (centres undefined) | 111% (active) |
